Screening results deposited in PubChem by several laboratories.
SKKanGAS inh – inhibitors of SKKanGAS S. pyogenes growth in kanamycin (SK-promoter or general growth effect) | BacTiter-Glo, 6 h | inhibition, % at 7.5 µM | hit rate 1.3% among 300,000;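 active means mean replicate score, as percent of positive control median, at least 50; inconclusive means mean below 50 but one replicate at or above 50; inactive means mean and every replicate below 50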;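 further: strain carries kanamycin resistance gene driven by streptokinase promoter and grows in 40 µg/ml kanamycin; loss of luminescence reflects streptokinase promoter inhibition or plain growth inhibition; 0% = median of DMSO wells and 100% = positive control at its reference dose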
TIM10 inh – TIM10 yeast growth inhibition | S. cerevisiae TIM10 strain growth, BacTiter-Glo luminescence, 24 h | inhibition, % at 10 µM | hit rate 1.4% among 330,000;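 active means inhibition of 40% or more at the single tested concentration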;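 further: wild-type TIM10 isogenic control strain grown at permissive 25 °C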
PfHsp90 set2 – reduces growth (ATP signal) of yeast expressing P. falciparum Hsp90; hit rate 0.32% among 310,000; S. cerevisiae expressing PfHsp90, BacTiter-Glo ATP, 48 h; yeast lacking PDR1 and PDR3 efflux regulators; inhibition, % at 9.4 µM; AID 504621;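 active means every replicate shows inhibition above about 80%, whatever the replicate mean, limit read from the data; inconclusive means mean inhibition reaches the set limit but some replicate falls short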;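 further: 0% = DMSO neutral controls and 100% = 20 µM radicicol positive controls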
tim10-1 inh – tim10-1 yeast growth inhibition; inhibition, % at 20 µM; AID 463190; hit rate 2.2% among 330,000; S. cerevisiae tim10-1 ts strain growth, BacTiter-Glo, 24 h;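 active means inhibition of at least 40%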;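 further: mutant grown at 25 °C; 0% = DMSO wells with yeast and 100% = wells holding no yeast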
tim23-1 inh – tim23-1 yeast growth inhibition; S. cerevisiae tim23-1 growth, BacTiter-Glo luminescence, 24 h; inhibition, % at 20 µM; hit rate 1.3% among 330,000; AID 463212;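 active means growth inhibition of the mutant yeast at or above 50%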;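 further: temperature-sensitive mutant grown at 25 °C; plate controls were DMSO-treated mutant yeast for no effect and medium wells lacking yeast for full effect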
The depositor's hits bear a star; ? = inconclusive; . = no result given. In the library only some 4.4% were active in any assay of this set; here they are far more common.

SMILES	SKKanGAS inh	TIM10 inh	PfHsp90 set2	tim10-1 inh	tim23-1 inh
O=C(CSc1ccc(S(=O)(=O)N2CCCC2)cn1)Nc1ccc([N+](=O)[O-])cc1C(F)(F)F	.	.	13	.	.
COc1cccc(COC(=O)c2sc3nc4n(c(=O)c3c2C)CCC4)c1OC	93*	-1	-13	1	19
O=C(CSC(=S)N1CCCCC1)Nc1nc(-c2ccccc2)c(-c2ccccc2)o1	50*	-5	.	17	12
Cc1ccc(O)c(C(=O)CC(=O)c2cccc(F)c2)c1	81*	6	.	-2	17
O=C(NCc1cccnc1)/C(=C/c1ccc(-c2cccc(C(F)(F)F)c2)o1)NC(=O)c1ccccc1	-3	2	.	21	10
C/C(CC(=O)Nc1cc(C)ccn1)=N\NC(=O)c1cccc(C)c1O	5	-9	101*	19	2
CC(C)(C)OC(=O)[C@H](Cc1ccccc1)NC(=O)c1[nH]cnc1C(=O)Nc1ccc(Cl)cc1	91*	22	21	26	37
O=C(c1ccc2c(=O)n(C3CCCC3)c(=S)[nH]c2c1)N1CCc2ccccc21	25	25	109*	8	21
CC(C)C(Sc1nc(-c2ccccc2)cc(-c2ccccc2)c1C#N)C(=O)O (stereo unspecified)	53*	24	-9	18	19
Cc1ccc2nc(SCC(=O)N3CCCc4ccccc43)nc(=O)n2c1	.	.	2	.	.
CC(C)CC1Nc2ncnc(N3CCN(c4ccccc4)CC3)c2N(Cc2ccccc2)C1=O (stereo unspecified)	9	14	-13	27	38
Nc1[nH]n2c(=O)cc(-c3ccccc3)nc2c1N=Nc1ccccc1	104*	16	.	34	20
CC(=O)C(Cc1ccccc1)NC(=O)COc1ccc2c(c1)OCO2 (stereo unspecified)	.	-15	-1	-11	-2
C/C(=N\NC(=O)c1cccc2ccccc12)c1ccccn1	79*	6	2	8	34
CC(C)(Oc1ccc(Cl)cc1)C(=O)NCc1ccncc1	-2	5	2	13	6
CN(C)S(=O)(=O)c1ccc(-c2csc(N/N=C/c3ccc(O)cc3)n2)cc1	65*	34	10	14	22
CC(C)(C)OC(=O)N[C@H]1C=C[C@@H](OC(=O)CC(=O)OCC(F)(F)F)C1	.	-1	-5	3	25
COc1cccc2c1C(=O)c1c(O)c3c(c(O)c1C2=O)C[C@@](O)(C(C)=O)C[C@@H]3O[C@H]1C[C@H](N)[C@H](O)[C@H](C)O1	.	.	49	.	.
CC(=O)O[C@H]1[C@H](O)[C@H](Oc2c(O)c(C)c3c4c2[C@@H](C)CC[C@@H]4[C@@H](C)C[C@H]3C=C(C)C)O[C@@H](C)[C@H]1O	.	10	118*	38	48
Cc1nc2c(-c3ccc(Cl)cc3)c(C)[nH]n2c(=O)c1Cc1ccccc1	99*	-1	-16	5	20
CCOC(=O)c1c(SCCN2CCCCC2)n(-c2ccccc2)c(=S)n(-c2ccccc2)c1=O	.	.	14	.	.
FC(F)(F)c1ccc(C2[C@H]3CN(Cc4ccc(-c5ccccc5)cc4)[C@H](c4ccccc4)C34CC2(c2cccnc2)C4)cc1 (stereo partly specified)	8	11	.	11	21
CN(CC(=O)Nc1ccc(F)cc1)C(=O)c1ccc(OCc2cn3ccccc3n2)cc1	.	-4	.	11	3
COc1ccc(/C(N)=N/OC(=O)CN(C)S(=O)(=O)c2ccc(C)cc2)cc1	.	.	-5	.	.
CC(C)(C)c1nnc(N/N=C/c2ccccc2)n(N)c1=O	10	-22	-6	11	-17
Cc1[nH]c2ccccc2c1/C=N/NC(=O)C1CC1(c1ccccc1)c1ccccc1 (stereo unspecified)	55*	16	9	5	13
CCOC(=O)COc1ccc2ccccc2c1/C=C/[N+](=O)[O-]	11	.	104*	.	.
Oc1[nH]c2ccccc2c1N=Nc1nc2ccccc2s1	22	21	-97	14	14
CCCCCc1ccc(C(=O)CCC(=O)OCC(=O)N(CC)c2c(N)n(Cc3ccccc3)c(=O)[nH]c2=O)cc1	.	5	.	-5	12
CCOc1ccc(NC(=O)CN2CCN(C(=O)C3CCCO3)CC2)cc1 (stereo unspecified)	-3	8	-8	4	5
